# The entries come from a sample that favours the strongest signals as a whole.
# B1: ERGIC1-EDTA (Homo sapiens), Q969X5 (protein)
# chain: MKFLVNVALVFMVVYISYIYAAAHMHHHHHHDYDIPTTENLYFQGSEVVNELYVDDPDKDSGGKIDVSLNISLPNLHCELVGLDIQDEMGRHEVGHIDNSMKIPLNNGAGCRFEGQFSINKVPGNFHVSTHSATAQPQNPDMTHVIHKLSFGDTLQVQNIHGAFNALGGADRLTSNPLASHDYILKIVPTVYEDKSGKQRYSYQYTVANKEYVAYSHTGRIIPAIWFRYDLSPITVKYTE
# Key:
# Assay in all cases: glycan array binding signal (z-score within array); higher = stronger binding
# Conditions in all cases: glycan notation: IUPAC condensed, linker removed
# Fuc(a1-2)Gal(b1-4)Glc = biological target: Fuc(a1-2)Gal(b1-4)Glc
# Summary of the method: (§1)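 Columns mapping to the same glycan were averaged after glycan names were converted to IUPAC-condensed notation. The data come from 3228 arrays in the Consortium for Functional Glycomics database, limited to those with an available protein sequence. Binding is reported as a within-array Z-score averaged across arrays of one protein sequence and across linkers.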
# [1] = biological target: Fuc(a1-2)Gal(b1-4)GlcNAc(b1-2)[Fuc(a1-2)Gal(b1-4)GlcNAc(b1-4)]Man(a1-3)[Fuc(a1-2)Gal(b1-4)GlcNAc(b1-2)Man(a1-6)]Man(b1-4)GlcNAc(b1-4)GlcNAc
# Summary of the method: as §1
# [2] = biological target: Fuc(a1-2)Gal(b1-4)GlcNAc(b1-6)GalNAc
# Summary of the method: as §1
# [3] = biological target: Fuc(a1-2)Gal(b1-4)[Fuc(a1-3)]GlcNAc(b1-2)[Fuc(a1-2)Gal(b1-4)[Fuc(a1-3)]GlcNAc(b1-4)]Man(a1-3)[Fuc(a1-2)Gal(b1-4)[Fuc(a1-3)]GlcNAc(b1-2)Man(a1-6)]Man(b1-4)GlcNAc(b1-4)GlcNAc
# Summary of the method: as §1
# [4] = biological target: Fuc(a1-2)[Gal(a1-3)]Gal(b1-4)GlcNAc
# Summary of the method: as §1
# [5] = biological target: Fuc(a1-2)[Gal(a1-3)]Gal(b1-4)GlcNAc(b1-2)Man
# Summary of the method: as §1
# [6] = biological target: Fuc(a1-2)[GalNAc(a1-3)]Gal(b1-3)GlcNAc
# Summary of the method: as §1
# [7] = biological target: Fuc(a1-2)[GalNAc(a1-3)]Gal(b1-4)GlcNAc(b1-2)Man(a1-3)[Fuc(a1-2)[GalNAc(a1-3)]Gal(b1-4)GlcNAc(b1-2)Man(a1-6)]Man(b1-4)GlcNAc(b1-4)[Fuc(a1-6)]GlcNAc
# Summary of the method: as §1
# [8] = biological target: Gal(a1-3)Gal(b1-3)GlcNAc(b1-6)GalNAc
# Summary of the method: as §1
# [9] = biological target: Gal(a1-3)Gal(b1-4)GlcNAc(b1-3)GalNAc
# Summary of the method: as §1
# [10] = biological target: Gal(b1-3)GlcNAc(b1-2)[Gal(b1-3)GlcNAc(b1-6)]Man(a1-6)[Gal(b1-3)GlcNAc(b1-2)Man(a1-3)]Man(b1-4)GlcNAc(b1-4)GlcNAc
# Summary of the method: as §1
# [11] = biological target: Gal(b1-3)[Fuc(a1-4)]GlcNAc(b1-6)GalNAc
# Summary of the method: as §1
# Gal(b1-4)Glc6S = biological target: Gal(b1-4)Glc6S
# Summary of the method: as §1
# [12] = biological target: Gal(b1-4)GlcNAc(b1-3)Gal(b1-3)GalNAc
# Summary of the method: as §1
# [13] = biological target: Gal(b1-4)GlcNAc(b1-3)Gal(b1-4)GlcNAc(b1-2)Man(a1-3)[Gal(b1-4)GlcNAc(b1-3)Gal(b1-4)GlcNAc(b1-2)Man(a1-6)]Man(b1-4)GlcNAc(b1-4)[Fuc(a1-6)]GlcNAc
# Summary of the method: as §1
# [14] = biological target: Gal(b1-4)GlcNAc(b1-3)Gal(b1-4)GlcNAc(b1-3)Gal(b1-4)GlcNAc(b1-3)Gal(b1-4)GlcNAc(b1-2)Man(a1-3)[Gal(b1-4)GlcNAc(b1-3)Gal(b1-4)GlcNAc(b1-3)Gal(b1-4)GlcNAc(b1-3)Gal(b1-4)GlcNAc(b1-2)Man(a1-6)]Man(b1-4)GlcNAc(b1-4)[Fuc(a1-6)]GlcNAc
# Summary of the method: as §1
# [15] = biological target: Gal(b1-4)GlcNAc(b1-6)[Gal(b1-4)GlcNAc(b1-3)]GalNAc
# Summary of the method: as §1
# Gal3S(b1-4)Glc6S = biological target: Gal3S(b1-4)Glc6S
# Summary of the method: as §1
# Gal3S(b1-4)GlcNAc = biological target: Gal3S(b1-4)GlcNAc
# Summary of the method: as §1
# GalNAc(b1-4)Gal(b1-4)Glc = biological target: GalNAc(b1-4)Gal(b1-4)Glc
# Summary of the method: as §1
# [16] = biological target: GalNAc(b1-4)GlcNAc(b1-2)Man(a1-3)[GalNAc(b1-4)GlcNAc(b1-2)Man(a1-6)]Man(b1-4)GlcNAc(b1-4)GlcNAc
# Summary of the method: as §1
# [17] = biological target: GlcNAc(a1-6)Gal(b1-4)GlcNAc
# Summary of the method: as §1
# [18] = biological target: GlcNAc(b1-3)Gal(b1-4)GlcNAc(b1-3)Gal(b1-4)GlcNAc(b1-2)Man(a1-3)[GlcNAc(b1-3)Gal(b1-4)GlcNAc(b1-3)Gal(b1-4)GlcNAc(b1-2)Man(a1-6)]Man(b1-4)GlcNAc(b1-4)[Fuc(a1-6)]GlcNAc
# Summary of the method: as §1
# [19] = biological target: GlcNAc(b1-3)Gal(b1-4)GlcNAc(b1-3)Gal(b1-4)GlcNAc(b1-3)Gal(b1-4)GlcNAc(b1-2)Man(a1-3)[GlcNAc(b1-3)Gal(b1-4)GlcNAc(b1-3)Gal(b1-4)GlcNAc(b1-3)Gal(b1-4)GlcNAc(b1-2)Man(a1-6)]Man(b1-4)GlcNAc(b1-4)[Fuc(a1-6)]GlcNAc
# Summary of the method: as §1
# [20] = biological target: Man(a1-2)Man(a1-2)Man(a1-6)[Man(a1-3)]Man
# Summary of the method: as §1
# [21] = biological target: Man(a1-3)[Man(a1-6)]Man(b1-4)GlcNAc(b1-4)[Fuc(a1-6)]GlcNAc
# Summary of the method: as §1
# [22] = biological target: Neu5Ac(a2-3)Gal(b1-3)GlcNAc(b1-3)GalNAc
# Summary of the method: as §1
# [23] = biological target: Neu5Ac(a2-3)Gal(b1-4)GlcNAc(b1-2)[Neu5Ac(a2-3)Gal(b1-4)GlcNAc(b1-6)]Man(a1-6)[Neu5Ac(a2-3)Gal(b1-4)GlcNAc(b1-2)Man(a1-3)][GlcNAc(b1-4)]Man(b1-4)GlcNAc(b1-4)GlcNAc
# Summary of the method: as §1
# [24] = biological target: Neu5Ac(a2-3)Gal(b1-4)GlcNAc(b1-3)Gal
# Summary of the method: as §1
# [25] = biological target: Neu5Ac(a2-3)Gal(b1-4)GlcNAc(b1-3)Gal(b1-4)GlcNAc(b1-3)GalNAc
# Summary of the method: as §1
# [26] = biological target: Neu5Ac(a2-3)Gal(b1-4)GlcNAc(b1-3)Gal(b1-4)[Fuc(a1-3)]GlcNAc
# Summary of the method: as §1
# [27] = biological target: Neu5Ac(a2-3)Gal(b1-4)GlcNAc(b1-6)[Neu5Ac(a2-3)Gal(b1-3)]GalNAc
# Summary of the method: as §1
# [28] = biological target: Neu5Ac(a2-3)Gal(b1-4)[Fuc(a1-3)]GlcNAc(b1-3)Gal(b1-4)GlcNAc
# Summary of the method: as §1
# [29] = biological target: Neu5Ac(a2-3)Gal(b1-4)[Fuc(a1-3)]GlcNAc(b1-3)GalNAc
# Summary of the method: as §1
# [30] = biological target: Neu5Ac(a2-3)Gal(b1-4)[Fuc(a1-3)]GlcNAc(b1-6)[Neu5Ac(a2-3)Gal(b1-3)]GalNAc
# Summary of the method: as §1
# [31] = biological target: Neu5Ac(a2-6)Gal(b1-4)GlcNAc(b1-2)Man(a1-3)[Man(a1-6)]Man(b1-4)GlcNAc(b1-4)GlcNAc
# Summary of the method: as §1
# [32] = biological target: Neu5Ac(a2-6)Gal(b1-4)GlcNAc(b1-2)Man(a1-3)[Neu5Ac(a2-6)Gal(b1-4)GlcNAc(b1-2)Man(a1-6)]Man(b1-4)GlcNAc(b1-4)GlcNAc
# Summary of the method: as §1
# [33] = biological target: Neu5Ac(a2-6)Gal(b1-4)GlcNAc(b1-2)Man(a1-3)[Neu5Ac(a2-6)Gal(b1-4)GlcNAc(b1-2)Man(a1-6)]Man(b1-4)GlcNAc(b1-4)[Fuc(a1-6)]GlcNAc
# Summary of the method: as §1
# [34] = biological target: Neu5Ac(a2-6)Gal(b1-4)GlcNAc(b1-3)Gal(b1-3)GlcNAc
# Summary of the method: as §1
# [35] = biological target: Neu5Ac(a2-6)Gal(b1-4)GlcNAc(b1-3)Gal(b1-4)GlcNAc(b1-3)Gal(b1-4)GlcNAc(b1-2)Man(a1-3)[Neu5Ac(a2-6)Gal(b1-4)GlcNAc(b1-3)Gal(b1-4)GlcNAc(b1-3)Gal(b1-4)GlcNAc(b1-2)Man(a1-6)]GalNAc
# Summary of the method: as §1
# [36] = biological target: Neu5Ac(a2-6)Gal(b1-4)GlcNAc(b1-3)Gal(b1-4)GlcNAc(b1-3)GalNAc
# Summary of the method: as §1
# [37] = biological target: Neu5Ac(a2-6)Gal(b1-4)GlcNAc(b1-3)[Neu5Ac(a2-6)Gal(b1-4)GlcNAc(b1-6)]GalNAc
# Summary of the method: as §1
# [38] = biological target: Neu5Ac(a2-8)Neu5Ac(a2-8)Neu5Ac(a2-3)[GalNAc(b1-4)]Gal(b1-4)Glc
# Summary of the method: as §1
# [39] = biological target: Neu5Gc(b2-6)Gal(b1-4)GlcNAc
# Summary of the method: as §1
binder,measurement,setting,value
B1,glycan array binding signal (z-score),Fuc(a1-2)Gal(b1-4)Glc,-1.4
same,glycan array binding signal (z-score),[1],2.88
same,glycan array binding signal (z-score),[2],1.3
same,glycan array binding signal (z-score),[3],1.07
same,glycan array binding signal (z-score),[4],-0.089
same,glycan array binding signal (z-score),[5],0.546
same,glycan array binding signal (z-score),[6],0.499
same,glycan array binding signal (z-score),[7],2.25
same,glycan array binding signal (z-score),[8],0.056
same,glycan array binding signal (z-score),[9],-0.034
same,glycan array binding signal (z-score),[10],3.15
same,glycan array binding signal (z-score),[11],-0.044
same,glycan array binding signal (z-score),Gal(b1-4)Glc6S,-0.759
same,glycan array binding signal (z-score),[12],-1.26
same,glycan array binding signal (z-score),[13],2.13
same,glycan array binding signal (z-score),[14],2.23
same,glycan array binding signal (z-score),[15],-0.361
same,glycan array binding signal (z-score),Gal3S(b1-4)Glc6S,0.151
same,glycan array binding signal (z-score),Gal3S(b1-4)GlcNAc,-0.117
same,glycan array binding signal (z-score),GalNAc(b1-4)Gal(b1-4)Glc,-0.531
same,glycan array binding signal (z-score),[16],0.638
same,glycan array binding signal (z-score),[17],-0.295
same,glycan array binding signal (z-score),[18],0.799
same,glycan array binding signal (z-score),[19],2.52
same,glycan array binding signal (z-score),[20],-0.459
same,glycan array binding signal (z-score),[21],2.1
same,glycan array binding signal (z-score),[22],0.617
same,glycan array binding signal (z-score),[23],-0.63
same,glycan array binding signal (z-score),[24],-0.734
same,glycan array binding signal (z-score),[25],-0.406
same,glycan array binding signal (z-score),[26],-0.82
same,glycan array binding signal (z-score),[27],-0.285
same,glycan array binding signal (z-score),[28],2.27
same,glycan array binding signal (z-score),[29],3
same,glycan array binding signal (z-score),[30],1.03
same,glycan array binding signal (z-score),[31],1.69
same,glycan array binding signal (z-score),[32],-0.027
same,glycan array binding signal (z-score),[33],2.07
same,glycan array binding signal (z-score),[34],0.896
same,glycan array binding signal (z-score),[35],2.02
same,glycan array binding signal (z-score),[36],0.381
same,glycan array binding signal (z-score),[37],-1.06
same,glycan array binding signal (z-score),[38],0.592
same,glycan array binding signal (z-score),[39],-0.624

# Source: the supplement of paper PMC8728848
